The full list was thinned out, with hits kept by preference.
TTR transcr act = activators of transthyretin transcription; actives 1.3% (n = 92,000); AID 1117267; SH-SY5Y TTR promoter Gaussia luciferase, luminescence; 100% = recombinant luciferase protein wells; activation, % at 16.7 µM;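 active = activation above the mean of all tested compounds plus 3 SD, cut at about 9.5% in these data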;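 note: cells exposed to compounds for one day before reading; 0% = median of all test compound wells on the plate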
TTR inh HuH7 = decreases TTR transcription in HuH7 cells in activator counter-screen; actives 4% (n = 1,100); shares compounds with TTR transcr act; inhibition, % at 16.7 µM; HuH7 TTR promoter-Gaussia luciferase reporter, luminescence;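 active = average inhibition above the solvent-only control wells' mean plus 3 SD, cut at about 15% in these data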;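 note: 0% = cells with DMSO only and 100% = cells with inhibitor control FD; inhibitors lower well luminescence so higher value means more inhibition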
TTR act confirm = human TTR transcription activation, confirmation | shares compounds with TTR transcr act | SHSY5Y TTR promoter Gaussia luciferase, luminescence; 100% = purified Lucia enzyme wells, no cells | activation, % at 16.7 µM | 1,100 tested, under 10 active | AID 1117280;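 active = mean activation above a set limit taken from the earlier primary screen, cut at about 11% in these data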;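 note: 0% = DMSO-treated cells and 100% = recombinant Lucia luciferase without cells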
Numbers without * were called inactive.

What do the screens show for `COc1cc(C2NC(=O)NC(C)=C2C(=O)OCC2CCCCC2)cc(Cl)c1O` (stereo not given)?
TTR transcr act: 0

How did O=C(N/C(=C\c1cccs1)C(=O)N1CCOCC1)c1ccco1 do in these assays?
TTR transcr act: -1

How did Cc1cc(C)c(C(=O)CC(=O)c2cccnc2)c(C)c1 do in these assays?
TTR transcr act: 15*; TTR inh HuH7: -7; TTR act confirm: 0

How did Cc1c(-c2nc(-c3cccnc3)no2)cccc1[N+](=O)[O-] do in these assays?
TTR transcr act: -1

What do the screens show for `Cc1cc(NC(=O)CSCC(=O)OCc2nnc(-c3ccc(F)cc3)o2)no1`?
TTR transcr act: -1

How did Nn1cc(-c2ccccc2)nc1SCC(=O)Nc1ccc2c(c1)OCO2 do in these assays?
TTR transcr act: 14*; TTR inh HuH7: -22; TTR act confirm: 1

What do the screens show for `COc1ccccc1Nc1nnc(SCC(=O)Nc2cc(C)on2)s1`?
TTR transcr act: 10

How did FC(F)(F)Oc1ccc(Cn2ccc3ccc(-c4ccc5ccn(Cc6ccc(OC(F)(F)F)cc6)c5c4)cc32)cc1 do in these assays?
TTR transcr act: 4

Results for CCC(CC)c1nnc(NC(=O)CCN2C(=O)c3ccccc3C2=O)s1 ?
TTR transcr act: 15*; TTR inh HuH7: -18; TTR act confirm: 0

Results for CCCC(=O)Nc1cc(OC)c(NC(=S)Nc2ccc(CC)cc2)cc1OC ?
TTR transcr act: 2

How did O=C(Nc1c(-c2ccc(C(F)(F)F)cc2)nc2ncccn12)c1ccccc1 do in these assays?
TTR transcr act: 0

What do the screens show for `O=S(=O)(c1ccc(Cl)nc1)N(Cc1ccccc1)Cc1ccccc1`?
TTR transcr act: -3

Results for O=C(CO/N=C/c1c(Cl)cccc1Cl)NNC(=O)c1cccc(Cl)c1 ?
TTR transcr act: 2

What do the screens show for `COc1ccc(CN2C(=O)[C@]3(NCCc4c3[nH]c3ccc(OC)cc43)c3cc(Br)ccc32)cc1`?
TTR transcr act: 0

Results for CC(C)(C)S(=O)(=O)N1C[C@@H]2CC(=O)C=C2[C@H]1CCO ?
TTR transcr act: 1

What do the screens show for `CC1CCc2nc3ccccc3c(C(=O)OCC(=O)N(C)C3CCS(=O)(=O)C3)c2C1` (stereo not given)?
TTR transcr act: 0

What do the screens show for `Cn1nnnc1SCC(=O)N1CCCc2ccccc21`?
TTR transcr act: 2

What do the screens show for `Fc1ccc(Nc2nc(N3CCOCC3)nc(N3CCOCC3)n2)cc1`?
TTR transcr act: 1

How did CC1(c2ccccc2)NC(=O)N(CC(=O)Nc2ccc3c(c2)OCO3)C1=O (stereo not given) do in these assays?
TTR transcr act: -1

What do the screens show for `O=C(NC1CCCCC1)C(c1ccco1)N(Cc1cccs1)C(=O)Cn1nnc2ccccc21` (stereo not given)?
TTR transcr act: -3

How did NC(=O)[C@@H]1CCCN1C(=O)c1cc(COc2ccc3c(c2)CCCC3)on1 do in these assays?
TTR transcr act: 10*; TTR inh HuH7: -8; TTR act confirm: -1

What do the screens show for `COc1cccc(C(=O)C2CCCN(C(=O)c3ccc(C#CC(C)(C)O)cc3)C2)c1` (stereo not given)?
TTR transcr act: 0

Results for Brc1ccc(-c2csc(N3CCC(c4nn[nH]n4)CC3)n2)cc1 ?
TTR transcr act: 2

Results for COC(=O)[C@]12CCCCC=C1N(Cc1ccc(OC)cc1)C(=O)[C@@H]2CC(=O)NCC12CC3CC(CC(C3)C1)C2 ?
TTR transcr act: -2

What do the screens show for `CC(=C\C=O)/C(C)=C/CC[C@@H]1O[C@@H]2C[C@@H]3O[C@](C)(C[C@H]4C[C@H](O)[C@@H]5O[C@@H]6C[C@H](O)[C@@H](C)O[C@@]6(C)CC[C@H]5O4)[C@@H](O)CC[C@@]3(C)O[C@H]2[C@@H](O)[C@@H]1C`?
TTR transcr act: 1

How did Cc1cc(NC(=O)CSCC(=O)N2CCN(c3ccccc3)CC2)no1 do in these assays?
TTR transcr act: 0

What do the screens show for `O=C(Nc1ccc(Cl)cc1Cl)OC1CCC12CCC(c1ccccc1)CC2` (stereo not given)?
TTR transcr act: 0

Results for CCCCOCCCNC(=O)C[C@H]1C[C@@]2(C(=O)OC)C(=C[C@H](COCc3ccccc3)O[C@@H]2C)N(Cc2ccc(Cl)cc2Cl)C1=O ?
TTR transcr act: 0

Results for CCN1C(=O)[C@H]2[C@@H](c3ccccc3)N[C@]3(CCCN(Cc4ccccc4)C3=O)[C@H]2C1=O ?
TTR transcr act: 0

Results for C[C@]12C(=O)N(c3cccc(F)c3)C(=O)N1[C@H]1c3ccccc3OC[C@@H]1[C@H]2c1ccccc1 ?
TTR transcr act: -2

How did COc1ccc(-n2nc(C(=O)NCC(=O)NCCCN3CCN(C)CC3)c3ccccc3c2=O)cc1 do in these assays?
TTR transcr act: -1

How did CC1(c2nnnn2-c2ccc3c(c2)OCCO3)CSCC(=O)N1CCc1c[nH]c2ccccc12 (stereo not given) do in these assays?
TTR transcr act: -1

How did COc1ccc(CCNC(=O)CSc2nc3[nH]ncc3c(=O)[nH]2)cc1OC do in these assays?
TTR transcr act: 3

How did COc1ccc(Nc2nc3[nH]c(=O)cc(O)c3s2)cc1 do in these assays?
TTR transcr act: 2

Results for COc1ccc(S(=O)(=O)N2CCC[C@H]2C(=O)NCc2ccc(Cl)cc2)cc1 ?
TTR transcr act: 2

Results for Cc1c(C2(O)CCCCC2)[nH]c2cnccc12 ?
TTR transcr act: 1

Results for O=C(NCCS(=O)(=O)N1CCCCCC1)c1ccc(F)cc1 ?
TTR transcr act: 0

How did CC(C(=O)Nc1ccc(Cl)cc1Cl)N1C(=O)NC2(CCCC2)C1=O (stereo not given) do in these assays?
TTR transcr act: -1

Results for Cc1cccnc1N=O ?
TTR transcr act: 1

What do the screens show for `O=C(N/C(=C/c1cccnc1)C(=O)N1CCOCC1)c1ccccc1Cl`?
TTR transcr act: -1

Results for CC(=O)c1c(C)[nH]c(C(=O)Nc2ccccc2C)c1C ?
TTR transcr act: 1

What do the screens show for `CC12CC3CC(C)(C1)CC(C(=O)NC(=S)N1CCCCC1)(C3)C2`?
TTR transcr act: 14*; TTR inh HuH7: -6; TTR act confirm: 0

Results for CC1CC(=O)Nc2ccccc2N1C(=O)CSc1nnnn1C (stereo not given) ?
TTR transcr act: 14*; TTR inh HuH7: -6; TTR act confirm: 0

Results for CN(C)CCCNC(=O)c1cc(C(=O)Cc2ccccc2)c[nH]1 ?
TTR transcr act: 21*; TTR inh HuH7: -11; TTR act confirm: 0

How did O=C(NC1CCCCN(Cc2ccc(Cl)cc2)C1=O)c1cccc2nsnc12 (stereo not given) do in these assays?
TTR transcr act: 0

What do the screens show for `Cc1ccc(CNC(=O)O[C@H]2CC[C@@]34CCCN3C(=O)CCC[C@H]4C2)o1`?
TTR transcr act: 1

How did COc1ccc(-n2cnnc2SCC(=O)NCc2cccs2)cc1 do in these assays?
TTR transcr act: 3

What do the screens show for `COC(=O)COc1cccc(-n2cnnn2)c1`?
TTR transcr act: 11*; TTR inh HuH7: -9; TTR act confirm: 1

How did CC1(C(=O)Nc2cccnc2)Cc2c(-c3ccc4c(c3)OCO4)ccnc2O1 (stereo not given) do in these assays?
TTR transcr act: -2
